# Source: PubChem BioAssay
# HCV inhibitor: blocks hepatitis C virus; Huh7.5.1 HCVcc-Cre infection, luciferase reporter, 44 h; Potency, µM (doses to about 41.8 µM), for inactives: at the top dose activity change, negative = inhibition, hits mostly inhibitors; 340,000 compounds, 3.4% hits; AID 651820; further: potency means the concentration at half of the fitted maximal effect; on the % scale 0 is the no-effect control and ±100 the full control effect
#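 Infectious HCVcc-Cre (~0.5 moi) was added to cells just after compound, with cells seeded 4 h earlier at 1,000 per well. Luciferase activity after 44 h culture reported infection; substrate was incubated 15 min at room temperature before reading.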
# Sm TGR inh: blocks Schistosoma mansoni thioredoxin glutathione reductase; Q962Y6; purified TGR, DTNB reduction, TNB absorbance 405 nm; Potency, µM (top dose mostly 114 µM), inactives show at the highest dose activity change, negative = inhibition, most hits filed as inhibitors; 360,000 compounds, 3% hits; further: potency means the concentration at half of the fitted maximal effect; on the % scale 0 is the no-effect control and ±100 the full control effect; nearly all actives have a fitted effect of over 60% in size
#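 TGR 20 nM + NADPH 100 uM (dispensed conc.), cpd preinc 15 min RT; start with NADPH (500 uM addition) then DTNB (15 mM addition). Kinetic TNB absorbance, 405 nm filter. Four-parameter Hill fit across titration.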
# HCMV inh: blocks human cytomegalovirus replication. HFF cells, HCMV-luciferase reporter, 72 h; active compounds read low. activity change, negative = inhibition, % at 57.5 µM. 410,000 compounds, 4.5% hits; in the data active means activity change below about -60%; inconclusive means no clear call, values can overlap the other calls; inactive means above about -39%; further: on the % scale 0 is the no-effect control and ±100 the full control effect
#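 Screen run at 2 compound doses on HFFs infected with reporter HCMV, MOI 1 PFU/cell. Luciferase activity from cell lysates at 72 h post infection gave inhibition relative to buffer-only and Salinomycin wells.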
# Pf growth 96h: P. falciparum growth inhibition at 96 hour, primary screen for plastid delayed-death inhibitors. P. falciparum luciferase reporter growth, 96 h. Potency, µM (doses to about 28.7 µM), for the others: at the highest dose activity change, negative = inhibition, actives largely listed as inhibitors. 320,000 compounds, 6.9% hits; further: potency means the concentration at half of the fitted maximal effect; on the % scale 0 is the no-effect control and ±100 the full control effect
#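 Two parasite generations (96 h, 37 C, 5% CO2) of compound exposure in infected erythrocytes (0.05% parasitemia, 2% hematocrit). Luciferase-reporter P. falciparum; decreased luminescence indicates inhibited growth, aimed at apicoplast-acting delayed death.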
# SARS PLpro yeast: blocks SARS-CoV papain-like protease in a yeast assay; S. cerevisiae expressing SARS-CoV PLpro, growth rescue; Potency, µM (series often up to 32.9 µM), for inactives: at the highest dose activity, positive = growth rescue, actives largely listed as activators; 330,000 compounds, 0.19% hits; AID 485353; calls by dose curve; further: potency means the concentration at half of the fitted maximal effect; 0% is about no effect; nearly all actives have a fitted effect of over 55% in size
# Pf growth 48h: P. falciparum growth inhibition at 48 hours (one generation); AID 504832; P. falciparum luciferase growth in erythrocytes, 48 h; Potency, µM (highest dose often 28.7 µM), inactives show top-dose activity change, negative = inhibition, most hits filed as inhibitors; 310,000 compounds, 5.9% hits; further: potency means the concentration at half of the fitted maximal effect; on the % scale 0 is the no-effect control and ±100 the full control effect
#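 Parasite viability was followed by luminescence of a genomically integrated firefly luciferase. Cultures held 0.1% parasitemia at 2% hematocrit (final), incubated under 5% CO2 at 37 C.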
# * marks the source's active call; other numbers are inactive results; ? = inconclusive; · = no result given; [ ] = dose if it differs, or a comment. Sampled rows, rich in hits. Any-hit rate of the full collection: about 15%. Unless noted, the call rests on the fitted dose curve; in most records, active means well fitted curve in the direction sought with a large enough effect; inconclusive means small, poorly fitted or top-dose-only effect, or another doubt; inactive means no such curve, though single readings can be large; an effect the other way counts as inactive or inconclusive.
SMILES,HCV inhibitor,Sm TGR inh,HCMV inh,Pf growth 96h,SARS PLpro yeast,Pf growth 48h
COc1cc(/C=C(\C#N)c2nc3ccc(C)cc3[nH]2)ccc1OC(C)C,·,4%,-68*,·,·,·
O=C1CCC[C@H]2[C@@H](Cc3ccccc3)[C@@H](NS(=O)(=O)c3ccc([N+](=O)[O-])cc3)CC[C@]23CCCN13,·,·,-30,·,·,·
Nc1nc(/C(=C/CC(=O)O)C(=O)NC2C(=O)N3C(C(=O)O)=CCSC23)cs1 (stereo not drawn),·,·,·,-5%,·,-3%
COc1cccc(CN(C)C(=O)c2ccc(OCC(=O)Nc3cccc(C(F)(F)F)c3)c(OC)c2)c1,?,4%,-86*,?,-1%,?
CCCc1cc(=O)oc2c(C)c(OCC(=O)NC3CCN(Cc4ccccc4)CC3)ccc12,6.3µM*,6%,-32,13µM*,4%,?
Fc1ccc(NC(=S)Nc2cccnc2)cc1Cl,-13%,·,-18,?,-3%,15µM*
Cc1ccc(NS(=O)(=O)c2cc3c4c(c2)CC(=O)N4CCC3)cc1C,?,4%,?,-15%,6%,10µM*
CCCSc1ncc(Cl)c(C(=O)Nc2sc(C(C)=O)c(C)c2C(=O)OCC)n1,·,0%,?,·,·,·
CC(NC(=O)CN1CCN(S(=O)(=O)c2ccc(Br)cc2)CC1)c1ccccc1 (stereo not drawn),-7%,-1%,1,-5%,-3%,?
O=C1C(Br)=C(c2ccccc2)C(c2ccccc2)=C1c1ccccc1,6.3µM*,·,·,·,·,·
O=C(O)CNc1nc(-c2ccccc2)nc2ccccc12,5%,7%,-19,10%,0%,7%
CCOc1cccc(CN2CCC(n3nccc3NC(=O)c3ccc4c(c3)OCO4)CC2)c1,-29%,5%,3,12%,2%,?
O=C(NCC1(N2CCOCC2)CCCCC1)c1cccc(S(=O)(=O)Nc2ccc(F)cc2)c1,-22%,2%,29,?,-7%,10µM*
COc1ccc2cc(C(c3nnnn3C(C)(C)C)N3CCc4ccccc4C3)c(=O)[nH]c2c1 (stereo not drawn),?,-35%,·,?,4%,?
CCOC(=O)c1sc2nc3n(c(=O)c2c1C)CCC3,-7%,-1%,50,37%,23%,26%
O=C(O)c1cccc(S(=O)(=O)NCC2COc3ccccc3O2)c1 (stereo not drawn),15%,·,-5,·,-16%,·
O=C(/C=C/c1cnc2ccccc2n1)NC12CC3CC(CC(C3)C1)C2,12%,-10%,-28,?,-24%,-40%
O=C1NC(=O)C2(Cc3ccccc3N3CCCC32)C(=O)N1c1ccccc1 (stereo not drawn),25%,?,75,?,2%,-13%
Oc1ccc(C=NNc2ccccn2)c(O)c1,?,·,-99*,·,·,·
C#CCOCCOCCOCCNc1nc(N2CCN(C(=O)[C@H]([C@@H](C)CC)n3cc([C@@H](N)CC(C)C)nn3)CC2)nc(N2CCN(C(=O)[C@H]([C@@H](C)CC)n3cc([C@@H](N)CC(C)C)nn3)CC2)n1,23%,28µM*,-9,1.9µM*,-1%,1.7µM*
Cc1ccc(-c2ccc(/C=N\NC(=O)C3C(=O)NCC3c3ccccc3)o2)cc1Cl (stereo not drawn),8.9µM*,?,30,?,-5%,·
Cc1ccccc1CSCC(=O)Nc1ccccc1-c1ccccc1,5%,-5%,-22,29%,-40%,?
CC(=O)c1ccc(S(=O)(=O)N2CCN(c3ccnc4cc(Cl)ccc34)CC2)cc1,·,·,-70*,·,·,·
Cc1c(Cl)cccc1N=Cc1ccc([N+](=O)[O-])s1,-29%,40µM*,-108*,?,-30%,?
O=C(Nc1cccc(S(=O)(=O)N2CCCCC2)c1)C1CCCC1,-2%,-24%,-30,?,3%,?
SMILES,HCV inhibitor,Sm TGR inh,HCMV inh,Pf growth 96h,SARS PLpro yeast,Pf growth 48h
O=C(COC(=O)c1ccc(O)cc1)Nc1cc(C(F)(F)F)ccc1N1CCOCC1,18%,1%,5,27%,0%,13%
CCNC(=O)/C(C#N)=C/c1c(N2CCCCCC2)nc2c(C)cccn2c1=O,?,-20%,?,13µM*,-2%,?
COc1ccc(OC)c(C2CC(=O)N3CN(c4ccccc4)CSC3=C2C#N)c1 (stereo not drawn),3%,10µM*,-2,?,3%,·
CCCCCCC(C)(C)c1ccc([C@@H]2C[C@H](O)CC[C@H]2CCCO)c(O)c1,?,3%,28,5.2µM*,·,4.7µM*
Cc1c(Cl)cccc1NC(=O)c1cc(-c2cccs2)on1,·,0%,-4,·,·,·
Cc1nc(SCC(=O)Nc2ccccc2Cl)c2c(C)c(C)sc2n1,7%,-9%,?,?,-3%,5.2µM*
CC(=O)c1cc2c(cc1NC(=O)CCn1cccc1)OCO2,-16%,35µM*,1,?,-8%,-18%
Cc1ccsc1CN(C)C(=O)CN1C(=O)NC2(CCCc3ccccc32)C1=O (stereo not drawn),6%,-8%,-27,12µM*,9%,?
O=C1Nc2ccccc2C12OCC(COc1ccc(Cl)cc1)O2 (stereo not drawn),13µM*,-8%,-11,·,-3%,12%
O=C(N/N=C/c1ccc(N2CCOCC2)cc1)c1ccncc1,34%,?,-15,-10%,-4%,-22%
COc1ccccc1NC(=O)Cn1nc(C(F)(F)F)c2c1CCCC2,-28%,-20%,?,2.1µM*,-14%,14%
CCN(CC)S(=O)(=O)c1ccc(C)c(NC(=O)CSc2nc3ccccc3[nH]2)c1,?,1%,-19,?,18%,?
CCCn1c(C)cc(C(=O)CSc2nc3nc(C)cc(C)n3n2)c1C,?,-18%,-21,9.3µM*,6%,?
COc1ccccc1NC(=O)C(C)OC(=O)/C(=C/c1ccccc1)NC(C)=O (stereo not drawn),18%,-27%,-23,2%,8%,14%
O=C(COCc1cc(-c2cccs2)on1)NCc1cccc(Cl)c1,·,-3%,6,·,·,·
O=C(Nc1ccc(O)c(C(=O)O)c1)c1ccc2c(c1)C(=O)N(CC1CCCO1)C2=O (stereo not drawn),4%,-4%,-6,-13%,-4%,18%
O=Cc1[nH]c2ccccc2c1N(C(=O)CCl)c1ccc([N+](=O)[O-])cc1,?,3.2µM*,-101*,0%,-1%,?
CCCOc1ccc(/C=C/C(=O)Nc2sc(C)c(C)c2C(=O)OCC)cc1OC,·,-2%,-5,·,·,·
COc1ccccc1NC(=O)C(C)NC(c1ccccc1)c1ccccc1 (stereo not drawn),?,2%,-13,8.3µM*,4%,13µM*
CCn1nnnc1SCC(=O)N(C)C1CCS(=O)(=O)C1 (stereo not drawn),19%,0%,-24,-1%,-4%,-5%
CN(C)S(=O)(=O)N(CC(=O)NCCSCc1ccccc1Cl)c1ccccc1,·,10%,-13,·,·,·
